This is an account of results in PubChem BioAssay.

In general, IC50 refers to the concentration that inhibits the measured activity by half. Usually AC50 stands for the midpoint of the concentration-response curve, whichever way the signal moves. As a reminder, the inhibition is the relative decrease from the control value, in per cent.

The nature of test [1]: growth inhibition of DIPG glioma cells, dose response, cell-based, SU-DIPG-XIII, MIPE4.0, CellTiter-Glo, qHTS (AID 1347061; cut-off not given, nearly all actives have AC50 up to about 37 µM;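 further: cells exposed to compound for 48 hours before readout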). To be noted: SU-DIPG-XIII viability, CellTiter-Glo ATP luminescence. For orientation: ATP-based viability assays read luminescence as a measure of living cells.
Test [2] can be described thus: growth inhibition of DIPG glioma cells, dose response, cell-based, JHH-DIPG-1, MIPE4.0, CellTiter-Glo, qHTS (AID 1347062; cut-off not given, nearly all actives have AC50 up to about 27 µM;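 on AC50: cells exposed to compound for two days before readout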). The settings on record: JHH-DIPG-1 viability, CellTiter-Glo ATP luminescence.
The nature of test [3]: SU-DIPG-VI glioma cell viability, MIPE4.0 library, CellTiter-Glo luminescence, qHTS (AID 1347066; cut-off not given, nearly all actives have AC50 up to about 30 µM;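 further: cells exposed to compound for 48 hours before readout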). The settings on record: CellTiter-Glo ATP luminescence.
A short description of test [4]: JHH-DIPG-1 glioma cell viability, MIPE5.0 library, CellTiter-Glo luminescence, qHTS (AID 1347067; cut-off not given, nearly all actives have AC50 up to about 26 µM;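 further: cells exposed to compound for 48 hours before readout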). The settings on record: JHH-DIPG-1 glioma viability, CellTiter-Glo ATP luminescence.
A short description of test [5]: SU-DIPG-XXV glioma cell viability, MIPE5.0 library, qHTS (AID 1347068; cut-off not given, nearly all actives have IC50 up to about 30 µM;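 on IC50: cells exposed to compound for 48 hours before viability readout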). On the technique in general: qHTS replaces the single test concentration by a dilution series.
A short description of test [6]: viability loss in pontine glioma line – cell-based, SU-DIPG-XXV, MIPE5.0, CellTiter-Glo, qHTS, dose response (AID 1347065; cut-off not given, nearly all actives have AC50 up to about 26 µM;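 further: cells exposed to compound for 48 hours before ATP readout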). To be noted: CellTiter-Glo ATP luminescence.
Test [7] can be described thus: sensitizers of A549 cells to miR-34 induction, primary screen, imaging, A549 dox-inducible miR-34, nuclei and caspase counts (AID 1347080;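 active means compounds whose cell count with miR-34 switched on is under 0.7 times the count with it off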). The settings on record: A549 miR-34 inducible, Hoechst nuclei count, 48 h.
Test [8] in a line: survival rescue of mitochondrial mutant cells in low glucose, primary screen, MELAS cybrids, Rieske KO mouse fibroblasts, CellTiter-Glo (AID 1508586;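 active means mean z-score across replicates of 1.96 or higher in either the MELAS or the Rieske mutant cell line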;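 further: z relative to plate mean and SD of compound and empty wells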).
Test [9] is described as follows: LFS_MB_P medulloblastoma growth inhibition, cell-based, chromothripsis tumors, cisplatin or BGB combos (AID 1671449).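 Further: cells exposed for 96 hours; 0% = vehicle DMSO and 100% = killing by high DMSO.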 To be noted: LFS_MB_P medulloblastoma cells.
A short description of test [10]: HDN33 neuroblastoma growth inhibition, cell-based, chromothripsis tumors, cisplatin or BGB combos (AID 1671450).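 Further: cells exposed to compound for four days; 0% = vehicle DMSO and 100% = cell killing by high DMSO.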 To be noted: HDN33 neuroblastoma cells, stronger effect = higher value.
Test [11] in a line: ICB984 medulloblastoma cell growth inhibition, synergistic combos for chromothripsis tumors, cisplatin or BGB combos (AID 1671451; call rule not given here;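 further: cells exposed for 96 hours before readout; 0% = vehicle DMSO and 100% = killing by high DMSO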). The settings on record: ICB984 medulloblastoma cells, drug combinations, stronger effect = higher value.
The nature of test [12]: LFS_MB_1R medulloblastoma cell growth inhibition, synergistic combos for chromothripsis tumors, cisplatin or BGB combos (AID 1671452).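 Further: cells exposed for 96 hours before readout.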 To be noted: LFS_MB_1R medulloblastoma cells, stronger effect = higher value.
A short description of test [13]: HTB85 osteosarcoma cell growth inhibition, synergistic combos for chromothripsis tumors, BGB or cisplatin IC20 combos (AID 1671453).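 Further: cells exposed for 96 hours before readout; 0% = vehicle DMSO and 100% = high DMSO killing control.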 The settings on record: HTB85 osteosarcoma cells, drug combinations, stronger effect = higher value.
The nature of test [14]: MDA-MB-436 breast carcinoma cell growth inhibition, synergistic combos for chromothripsis tumors, BGB or cisplatin combos (AID 1671458; call rule not given here;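 further: cells exposed for 96 hours; 0% = vehicle DMSO and 100% = killing by high DMSO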). To be noted: MDA-MB-436 breast carcinoma growth inhibition, drug combinations, stronger effect = higher value.
Test [15] is described as follows: growth inhibition of BT084 medulloblastoma cells, cell-based, ICGC_MB145, cisplatin and BGB IC40 combos (AID 1671461).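 Further: cells exposed to drugs for 96 hours; 0% = vehicle DMSO and 100% = high DMSO full killing control.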 To be noted: drug combinations, stronger effect = higher value.
Test [16] can be described thus: growth inhibition of RCMB18 medulloblastoma cells, cell-based, cisplatin and BGB IC40 combos (AID 1671462).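 Further: cells exposed to compound for four days.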 The settings on record: stronger effect = higher value.
The nature of test [17]: growth inhibition of CRL1545 osteosarcoma cells, cell-based, cisplatin and BGB IC20 combos (AID 1671464).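 Further: cells exposed to compound for 96 hours before readout; 0% = vehicle DMSO and 100% = high DMSO killing control.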 The settings on record: stronger effect = higher value.
Where [18] appears, read: measured here: combination with BGB IC40, at 0.05 µM.
[19] abbreviates: measured here: with BGB IC20 combination, at 0.5 µM.
The mark [20] stands for this setting: measured here: with cisplatin IC20 combination, at 0.5 µM.
The mark [21] stands for this setting: measured here: combination with cisplatin, at 0.5 µM.

Structures are written as SMILES. “And” between values parts separate entries of the source, which are not always exact repeats. Identical values can stand only once. Results filed as inconclusive are left out. More than one record can exist for a structure, and the calls need not agree. The source made the active and inactive calls. Unless noted, no stated cut-off is given here; in the data, active means inhibition above about 80%; inactive means the rest.

In the case of `CC(C)(C)C(=O)Oc1ccc2c(c1)nc(NC(=O)c1cccc([N+](=O)[O-])c1)n2CCCO`, the call in test [1], in [2], in test [3], in [4] and in [5] was inactive.

Consider `O=C(NCc1ccccc1)[C@H](Cc1ccccc1)NC(=O)[C@H]1O[C@@H]1C(=O)NCCc1ccc(O)cc1`, for which the call in test [1], in [2], in [6] and in test [3] was inactive. In addition, the IC50 in [5] is 18.6 µM (active).

As for `COc1ccc2c(Oc3ccc(NC(=O)c4c(C)n(CC(C)(C)O)n(-c5ccccc5)c4=O)nc3)ccnc2c1`, the compound was called inactive in [1], in test [2] and in [3]. In addition, the AC50 in test [6] is 13.2 µM (active). Further, the fold change in test [7] (stronger effect = lower value, cell number ratio, induced over uninduced) is 0.842 (inactive); in test [7] (measured here: relative caspase fold change +Dox/-Dox), 0.917. The cell count amounted to 7640 in test [7] (measured here: total cells with miR-34 induction, stronger effect = lower value) and 9080 in test [7] (measured here: total cells without miR-34 induction). In addition, the z-score was -0.36 (inactive) in test [8] (MELAS cybrid survival, CellTiter-Glo 48 h, stronger effect = higher value) and 1.01 in [8] (Rieske KO mouse fibroblast survival, CellTiter-Glo 72 h).

Turning to `CN1CCc2c(n(Cc3ccc(C(=O)NO)cc3)c3ccccc23)C1`, the compound was called inactive in [1]. The AC50 in [2] was 23.5 µM (active); in test [6], 18.6 µM (active).

Take `Cc1cnc(CNC(=O)c2c(=O)c3ccc(N4CCCN(C)CC4)nc3n3c2sc2ccccc23)cn1`: the result in test [1], in [2], in [6], in test [3] and in test [5] was inactive. The inhibition in [9] (at 0.5 µM, stronger effect = higher value) is -32.6% (inactive) and -19.8% (inactive); in [9] (measured here: combination with BGB IC20, at 0.005 µM), -4.81% and -24.5%; in test [9] (measured here: combination with BGB IC40, at 0.005 µM), -1.91% and -28.2%; in test [9] (setting [18]), 0.537% and -10.1%; in [9] (measured here: combination with cisplatin, at 0.5 µM, stronger effect = higher value), -27% and -20.6%; in [9] (measured here: combination with cisplatin, at 5 µM, stronger effect = higher value), 126% and 65.2%. Further, the inhibition in test [10] (BGB combo, at 5 µM) was 99.9% and 61.4%; in [10] (at 0.5 µM) it was 53.7% (inactive) and 26.5% (inactive); in [10] (cisplatin combo, at 5 µM), 99.9% and 78%; in test [10] (setting [19]), 51.6% and 27.6%; in test [10] (setting [20]) it was 44.8% and 18.7%; in test [10] (single agent, at 5 µM) it was 99.9% and 80.2%. In addition, the inhibition is 94.7% and -37.9% in test [11] (BGB IC20 combo, at 0.005 µM); 92.8% and -33.4% in [11] (BGB IC40 combo, at 0.005 µM); 102% in test [11] (BGB IC40 combo, at 0.05 µM); -35% (inactive) and -18.1% (inactive) in test [11] (at 0.5 µM); 102% in test [11] (cisplatin combo, at 0.05 µM); -48.5% and -27.9% in test [11] (cisplatin combo, at 0.5 µM). Moreover, the inhibition in test [11] (cisplatin combo, at 5 µM) is -21.1% and -37.3%; in [11] (measured here: 5 uM single agent, at 5 µM), -8.37% and -11.6%; in test [12] (at 0.5 µM), 6.38% (inactive) and -24.6% (inactive); in test [12] (setting [18]), -8.97% and -9.02%; in [12] (setting [21]), 91.9% and 6.04%; in test [12] (measured here: combination with cisplatin, at 5 µM), 104% and 102%. Besides, the inhibition in test [13] (at 0.5 µM) was 6.45% (inactive) and -21.5% (inactive); in test [13] (measured here: with BGB IC20, at 0.5 µM), 2.27% and -44.5%; in test [13] (measured here: with BGB IC20, at 5 µM), 100% and 39.1%; in [13] (measured here: with cisplatin IC20, at 0.5 µM), -0.545% and -23%; in test [13] (measured here: with cisplatin IC20, at 5 µM), 99.9% and 26.3%; in [13] (single agent, at 5 µM), 100% and 41.7%. Further, the inhibition in [14] (at 0.5 µM) is 29.4% (inactive) and 4.69% (inactive); in test [14] (measured here: BGB combination, at 0.5 µM), 10.6% and -16.3%; in [14] (measured here: BGB combination, at 5 µM), 103% and -17.9%; in test [14] (measured here: cisplatin combination, at 0.5 µM) it was 20.7% and -11.9%; in test [14] (measured here: cisplatin combination, at 5 µM), 102% and 14.1%; in test [15] (at 0.5 µM), -18.1% (inactive) and -56.2% (inactive). The inhibition in test [15] (cisplatin combination, at 0.5 µM) was 18.1% and -29.3%; in test [15] (cisplatin combination, at 5 µM) it was 108% and 82.2%; in test [15] (measured here: BGB IC40 combination 0.05 uM, at 0.05 µM) it was 77.5% and -15.1%; in [15] (single agent, at 5 µM), 106% and -74.4%; in test [16] (at 0.5 µM), 85.6% (active) and -19.4% (inactive); in test [16] (cisplatin combo, at 5 µM) it was 101% and 100%. The inhibition in [16] (measured here: BGB IC40 combination, at 0.05 µM) is -21.6% and -12.2%; in test [16] (setting [21]), 95.7% and -7.59%; in [16] (single agent, at 5 µM), 101%; in test [17] (at 0.5 µM), 38.3% (inactive) and -17.2% (inactive); in test [17] (setting [19]), 36.7% and -12.7%; in [17] (setting [20]), 39% and -19.4%. The inhibition is 2.42% and -7.19% in test [17] (single agent, at 0.05 µM); 99.9% in test [17] (single agent, at 5 µM).
